# Source: paper PMC7862700, “An all-to-all approach to the identification of sequence-specific readers for epigenetic DNA modifications on cytosine”
# Legend:
# Assay in all cases: DAPPL (digital affinity profiling via proximity ligation, sequencing); 10 mM Tris-HCl pH 7.5, 50 mM NaCl, 1 mM DTT, 4% glycerol, room temperature, 30 min; GST-TFs on glutathione beads, 16-mer random dsDNA library, 0.1% formaldehyde crosslink after washing; high values mean tight binding
# FLI1 = molecular target: T1, FLI1 (Homo sapiens, UniProt Q01543 1-452); settings: protein: recombinant; tags: N-terminal GST; dsDNA, one strand shown
# T1 sequence: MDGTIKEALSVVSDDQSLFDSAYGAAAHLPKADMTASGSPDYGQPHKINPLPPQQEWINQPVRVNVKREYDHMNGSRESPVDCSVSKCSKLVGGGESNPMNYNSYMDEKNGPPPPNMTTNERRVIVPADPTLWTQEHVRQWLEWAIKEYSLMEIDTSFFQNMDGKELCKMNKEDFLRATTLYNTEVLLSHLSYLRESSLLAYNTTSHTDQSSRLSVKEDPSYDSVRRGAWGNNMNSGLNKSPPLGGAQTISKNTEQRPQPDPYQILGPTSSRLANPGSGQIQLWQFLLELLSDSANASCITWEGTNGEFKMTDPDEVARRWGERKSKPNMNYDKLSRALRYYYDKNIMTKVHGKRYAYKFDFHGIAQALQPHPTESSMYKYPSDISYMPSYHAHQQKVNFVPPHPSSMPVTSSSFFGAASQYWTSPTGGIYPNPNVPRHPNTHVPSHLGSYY
# In short: (§1)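 Binding signal is defined as a hexamer's read frequency for one factor over its frequency for the tag-only sample. To obtain reads, GST-fused human transcription factors were expressed in yeast, captured on glutathione beads, barcoded with DNA and pooled with that sample. Pools met 200 nmole of a 16-mer random double-stranded DNA library in Tris/NaCl/DTT/glycerol buffer for 30 min at room temperature before washing, 0.1% formaldehyde crosslinking, proximity ligation (BsaI/T4 ligase, 1 h, 37 °C), PCR and Illumina NextSeq500 sequencing.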
# ELK1 = molecular target: T2, ELK1 (Homo sapiens, UniProt P19419 1-428); settings: protein: recombinant; tags: N-terminal GST; dsDNA, one strand shown
# T2 sequence: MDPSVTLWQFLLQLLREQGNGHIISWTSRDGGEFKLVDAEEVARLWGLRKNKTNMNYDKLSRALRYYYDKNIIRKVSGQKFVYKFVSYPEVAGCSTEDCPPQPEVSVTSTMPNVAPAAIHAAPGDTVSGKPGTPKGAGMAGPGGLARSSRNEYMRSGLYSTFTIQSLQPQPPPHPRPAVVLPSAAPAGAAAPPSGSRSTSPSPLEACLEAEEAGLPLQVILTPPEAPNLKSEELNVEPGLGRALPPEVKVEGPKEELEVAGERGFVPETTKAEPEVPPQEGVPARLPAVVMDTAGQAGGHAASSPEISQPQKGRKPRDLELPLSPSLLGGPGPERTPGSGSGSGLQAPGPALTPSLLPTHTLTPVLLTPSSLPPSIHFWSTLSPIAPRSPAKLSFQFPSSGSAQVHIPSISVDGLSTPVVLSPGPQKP
# In short: as §1
# GABPA = molecular target: T3, GABPA (Homo sapiens, UniProt Q06546 1-454); settings: protein: recombinant; tags: N-terminal GST; dsDNA, one strand shown
# T3 sequence: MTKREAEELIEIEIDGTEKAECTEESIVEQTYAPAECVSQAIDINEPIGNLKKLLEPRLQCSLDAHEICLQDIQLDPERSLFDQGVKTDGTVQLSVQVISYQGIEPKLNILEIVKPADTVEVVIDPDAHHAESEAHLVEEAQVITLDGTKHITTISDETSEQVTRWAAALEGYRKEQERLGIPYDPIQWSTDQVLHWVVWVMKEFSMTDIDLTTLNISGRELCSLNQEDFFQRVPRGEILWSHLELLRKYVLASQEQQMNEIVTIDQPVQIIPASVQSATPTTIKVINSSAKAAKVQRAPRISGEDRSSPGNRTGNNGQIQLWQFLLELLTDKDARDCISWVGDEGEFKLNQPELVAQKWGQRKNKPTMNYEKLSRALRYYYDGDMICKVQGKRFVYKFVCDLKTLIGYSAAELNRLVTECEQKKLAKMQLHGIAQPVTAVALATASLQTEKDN
# In short: as §1
# ERG = molecular target: T4, ERG (Homo sapiens, UniProt P11308 1-479); settings: protein: recombinant; tags: N-terminal GST; dsDNA, one strand shown
# T4 sequence: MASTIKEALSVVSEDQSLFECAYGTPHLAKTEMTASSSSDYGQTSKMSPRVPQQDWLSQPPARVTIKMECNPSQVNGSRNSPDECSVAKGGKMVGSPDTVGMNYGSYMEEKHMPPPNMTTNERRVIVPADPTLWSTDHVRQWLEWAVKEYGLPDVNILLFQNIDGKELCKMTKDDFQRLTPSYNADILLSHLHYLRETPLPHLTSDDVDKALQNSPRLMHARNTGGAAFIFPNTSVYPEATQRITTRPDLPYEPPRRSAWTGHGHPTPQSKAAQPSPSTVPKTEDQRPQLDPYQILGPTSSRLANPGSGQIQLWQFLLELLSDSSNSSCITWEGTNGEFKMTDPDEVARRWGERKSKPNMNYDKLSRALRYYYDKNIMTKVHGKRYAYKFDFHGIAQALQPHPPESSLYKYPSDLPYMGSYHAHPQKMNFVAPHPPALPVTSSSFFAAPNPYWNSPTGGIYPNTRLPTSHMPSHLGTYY
# In short: as §1
# ELF1 = ELF1 (Homo sapiens, UniProt P32519 1-619); settings: protein: recombinant; tags: N-terminal GST; dsDNA, one strand shown
# ELF1, sequence (P32519 whole entry): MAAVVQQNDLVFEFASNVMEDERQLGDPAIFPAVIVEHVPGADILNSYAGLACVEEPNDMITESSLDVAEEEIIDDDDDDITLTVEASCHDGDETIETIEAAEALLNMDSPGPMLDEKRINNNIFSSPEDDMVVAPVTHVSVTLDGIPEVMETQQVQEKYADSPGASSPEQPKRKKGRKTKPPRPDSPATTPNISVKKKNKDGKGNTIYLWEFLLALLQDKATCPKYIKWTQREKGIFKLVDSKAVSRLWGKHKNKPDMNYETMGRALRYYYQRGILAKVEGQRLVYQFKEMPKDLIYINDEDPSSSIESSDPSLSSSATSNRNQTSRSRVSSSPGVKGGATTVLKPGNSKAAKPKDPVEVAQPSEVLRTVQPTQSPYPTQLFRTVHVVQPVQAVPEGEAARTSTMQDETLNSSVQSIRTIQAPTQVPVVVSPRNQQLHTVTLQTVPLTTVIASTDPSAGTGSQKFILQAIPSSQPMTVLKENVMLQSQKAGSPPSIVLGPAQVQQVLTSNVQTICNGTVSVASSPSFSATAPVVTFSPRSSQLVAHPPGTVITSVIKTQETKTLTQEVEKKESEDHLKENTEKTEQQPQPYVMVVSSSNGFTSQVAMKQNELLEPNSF
# In short: as §1
# EHF = molecular target: T5, EHF (Homo sapiens, UniProt Q9NZC4 1-300); settings: protein: recombinant; tags: N-terminal GST; dsDNA, one strand shown
# T5 sequence: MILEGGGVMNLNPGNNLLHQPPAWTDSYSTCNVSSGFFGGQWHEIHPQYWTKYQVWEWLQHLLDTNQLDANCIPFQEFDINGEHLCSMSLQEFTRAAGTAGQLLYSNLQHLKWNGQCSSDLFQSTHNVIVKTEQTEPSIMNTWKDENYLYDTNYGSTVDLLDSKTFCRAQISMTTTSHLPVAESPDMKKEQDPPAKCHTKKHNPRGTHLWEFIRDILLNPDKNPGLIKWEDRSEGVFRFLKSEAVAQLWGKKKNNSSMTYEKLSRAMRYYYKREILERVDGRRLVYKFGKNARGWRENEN
# In short: as §1
# SPIB = SPIB (Homo sapiens, UniProt Q01892 1-262); settings: protein: recombinant; tags: N-terminal GST; dsDNA, one strand shown
# SPIB, sequence (Q01892 whole entry): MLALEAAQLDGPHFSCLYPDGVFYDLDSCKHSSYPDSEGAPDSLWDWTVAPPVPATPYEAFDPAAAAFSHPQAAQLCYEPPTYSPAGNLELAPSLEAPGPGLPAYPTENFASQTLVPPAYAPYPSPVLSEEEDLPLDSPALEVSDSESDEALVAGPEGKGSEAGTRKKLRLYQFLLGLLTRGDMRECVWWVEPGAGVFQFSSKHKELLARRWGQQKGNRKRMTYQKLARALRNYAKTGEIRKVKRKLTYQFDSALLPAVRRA
# In short: as §1
# ELK3 = molecular target: T6, ELK3 (Homo sapiens, UniProt P41970 1-407); settings: protein: recombinant; tags: N-terminal GST; dsDNA, one strand shown
# T6 sequence: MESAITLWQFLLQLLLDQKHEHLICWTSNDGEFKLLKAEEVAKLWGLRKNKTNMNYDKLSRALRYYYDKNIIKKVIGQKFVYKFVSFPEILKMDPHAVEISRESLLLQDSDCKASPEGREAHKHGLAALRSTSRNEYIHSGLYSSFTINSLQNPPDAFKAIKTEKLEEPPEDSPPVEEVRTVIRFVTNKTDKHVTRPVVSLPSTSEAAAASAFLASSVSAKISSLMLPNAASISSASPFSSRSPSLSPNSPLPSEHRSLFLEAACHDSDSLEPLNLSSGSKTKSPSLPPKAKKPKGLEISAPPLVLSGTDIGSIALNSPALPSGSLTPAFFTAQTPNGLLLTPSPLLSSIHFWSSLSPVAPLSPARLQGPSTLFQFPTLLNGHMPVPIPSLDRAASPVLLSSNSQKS
# In short: as §1
# ETV5 = ETV5 (Homo sapiens, UniProt P41161 1-510); settings: protein: recombinant; tags: N-terminal GST; dsDNA, one strand shown
# ETV5, sequence (P41161 whole entry): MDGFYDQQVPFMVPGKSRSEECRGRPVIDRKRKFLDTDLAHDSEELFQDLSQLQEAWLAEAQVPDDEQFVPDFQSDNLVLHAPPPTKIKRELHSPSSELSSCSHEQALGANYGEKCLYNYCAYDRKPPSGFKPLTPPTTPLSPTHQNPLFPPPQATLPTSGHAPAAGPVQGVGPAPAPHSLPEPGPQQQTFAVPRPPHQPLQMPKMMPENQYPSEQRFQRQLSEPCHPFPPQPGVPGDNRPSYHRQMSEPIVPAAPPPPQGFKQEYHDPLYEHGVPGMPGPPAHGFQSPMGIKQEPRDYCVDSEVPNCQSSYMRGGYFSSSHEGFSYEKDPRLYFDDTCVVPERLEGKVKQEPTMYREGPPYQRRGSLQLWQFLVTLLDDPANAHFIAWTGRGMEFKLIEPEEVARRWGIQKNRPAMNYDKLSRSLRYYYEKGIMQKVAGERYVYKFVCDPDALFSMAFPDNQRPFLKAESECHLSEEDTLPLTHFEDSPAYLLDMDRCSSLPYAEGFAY
# In short: as §1
# HSF1 = HSF1 (Homo sapiens, UniProt Q00613 1-529); settings: protein: recombinant; tags: N-terminal GST; chain copies: 3; dsDNA, one strand shown
# HSF1, sequence (Q00613 whole entry): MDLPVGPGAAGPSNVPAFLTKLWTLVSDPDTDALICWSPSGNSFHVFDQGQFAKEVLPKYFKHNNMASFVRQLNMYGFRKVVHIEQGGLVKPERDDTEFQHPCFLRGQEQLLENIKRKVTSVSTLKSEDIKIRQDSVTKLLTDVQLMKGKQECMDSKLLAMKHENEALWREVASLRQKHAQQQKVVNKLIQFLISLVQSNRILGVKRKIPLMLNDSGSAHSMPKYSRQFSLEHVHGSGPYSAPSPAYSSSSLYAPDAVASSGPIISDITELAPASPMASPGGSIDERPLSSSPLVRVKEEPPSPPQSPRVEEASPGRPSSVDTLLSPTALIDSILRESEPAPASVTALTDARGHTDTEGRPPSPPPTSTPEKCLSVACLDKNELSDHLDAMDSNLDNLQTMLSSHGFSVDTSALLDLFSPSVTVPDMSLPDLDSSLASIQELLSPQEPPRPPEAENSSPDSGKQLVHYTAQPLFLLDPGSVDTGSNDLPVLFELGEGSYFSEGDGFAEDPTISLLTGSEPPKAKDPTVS
# In short: as §1
# SPIC = molecular target: T7, SPIC (Homo sapiens, UniProt Q8N5J4 1-248); settings: protein: recombinant; tags: N-terminal GST; dsDNA, one strand shown
# T7 sequence: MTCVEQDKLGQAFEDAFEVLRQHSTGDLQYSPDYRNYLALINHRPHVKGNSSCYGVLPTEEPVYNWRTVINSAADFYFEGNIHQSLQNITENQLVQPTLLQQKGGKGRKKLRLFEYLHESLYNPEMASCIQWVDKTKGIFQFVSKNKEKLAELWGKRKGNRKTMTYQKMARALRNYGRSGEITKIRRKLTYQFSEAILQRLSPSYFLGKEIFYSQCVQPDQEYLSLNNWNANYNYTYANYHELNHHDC
# In short: as §1
# ELF4 = ELF4 (Homo sapiens, UniProt Q99607 1-663); settings: protein: recombinant; tags: N-terminal GST; dsDNA, one strand shown
# ELF4, sequence (Q99607 whole entry): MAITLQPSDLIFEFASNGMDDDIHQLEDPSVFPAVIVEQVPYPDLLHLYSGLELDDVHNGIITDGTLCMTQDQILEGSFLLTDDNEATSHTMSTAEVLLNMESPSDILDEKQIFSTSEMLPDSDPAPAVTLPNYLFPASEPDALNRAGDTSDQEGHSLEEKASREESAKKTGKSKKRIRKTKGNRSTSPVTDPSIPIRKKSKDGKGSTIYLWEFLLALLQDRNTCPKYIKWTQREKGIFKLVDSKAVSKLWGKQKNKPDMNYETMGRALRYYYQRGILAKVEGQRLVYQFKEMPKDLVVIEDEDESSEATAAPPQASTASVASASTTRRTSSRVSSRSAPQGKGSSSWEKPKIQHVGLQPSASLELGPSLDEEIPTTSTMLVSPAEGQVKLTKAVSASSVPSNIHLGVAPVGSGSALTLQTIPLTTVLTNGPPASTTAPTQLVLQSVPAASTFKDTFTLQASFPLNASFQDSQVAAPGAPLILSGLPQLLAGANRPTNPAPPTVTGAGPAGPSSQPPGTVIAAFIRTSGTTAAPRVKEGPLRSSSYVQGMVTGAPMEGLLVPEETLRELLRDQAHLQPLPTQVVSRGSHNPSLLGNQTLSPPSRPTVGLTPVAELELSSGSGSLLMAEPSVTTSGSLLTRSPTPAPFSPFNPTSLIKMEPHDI
# In short: as §1
# ELK4 = molecular target: T8, ELK4 (Homo sapiens, UniProt P28324-2 1-405); settings: protein: recombinant; tags: N-terminal GST; dsDNA, one strand shown
# T8 sequence: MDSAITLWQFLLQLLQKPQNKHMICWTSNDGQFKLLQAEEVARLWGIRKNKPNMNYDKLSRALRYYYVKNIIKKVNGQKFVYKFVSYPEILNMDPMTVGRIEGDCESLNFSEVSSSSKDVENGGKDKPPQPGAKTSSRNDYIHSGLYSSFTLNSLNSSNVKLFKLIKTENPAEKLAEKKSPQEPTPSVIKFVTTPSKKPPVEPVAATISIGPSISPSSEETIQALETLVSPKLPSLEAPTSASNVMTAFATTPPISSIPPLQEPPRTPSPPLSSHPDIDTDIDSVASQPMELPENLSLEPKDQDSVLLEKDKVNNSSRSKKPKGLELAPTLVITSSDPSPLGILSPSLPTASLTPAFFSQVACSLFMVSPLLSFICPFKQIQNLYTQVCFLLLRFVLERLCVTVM
# In short: as §1
# ETV2 = molecular target: T9, ETV2 (Homo sapiens, UniProt O00321 1-342); settings: protein: recombinant; tags: N-terminal GST; dsDNA, one strand shown
# T9 sequence: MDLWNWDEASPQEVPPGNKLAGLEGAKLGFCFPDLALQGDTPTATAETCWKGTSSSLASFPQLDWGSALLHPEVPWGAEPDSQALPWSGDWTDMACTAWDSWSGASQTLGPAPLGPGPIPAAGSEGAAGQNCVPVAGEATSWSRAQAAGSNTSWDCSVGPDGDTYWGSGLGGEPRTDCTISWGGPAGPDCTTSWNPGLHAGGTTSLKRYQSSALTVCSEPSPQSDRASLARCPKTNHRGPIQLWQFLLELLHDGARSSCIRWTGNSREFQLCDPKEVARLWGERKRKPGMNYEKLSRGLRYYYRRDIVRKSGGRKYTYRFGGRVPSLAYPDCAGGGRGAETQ
# In short: as §1
# ELF3 = molecular target: T10, ELF3 (Homo sapiens, UniProt P78545 1-371); settings: protein: recombinant; tags: N-terminal GST; dsDNA, one strand shown
# T10 sequence: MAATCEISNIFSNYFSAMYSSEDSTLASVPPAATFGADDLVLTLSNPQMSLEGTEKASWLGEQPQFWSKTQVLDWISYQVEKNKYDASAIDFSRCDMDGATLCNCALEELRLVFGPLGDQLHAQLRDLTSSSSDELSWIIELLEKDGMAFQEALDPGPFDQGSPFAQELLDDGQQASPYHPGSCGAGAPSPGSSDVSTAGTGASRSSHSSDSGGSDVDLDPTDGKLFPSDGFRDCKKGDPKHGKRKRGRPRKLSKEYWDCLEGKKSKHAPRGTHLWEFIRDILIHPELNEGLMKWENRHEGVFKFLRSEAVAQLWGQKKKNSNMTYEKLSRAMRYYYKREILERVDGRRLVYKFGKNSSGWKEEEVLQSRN
# In short: as §1
# ETV1 = ETV1 (Homo sapiens, UniProt P50549 1-477); settings: protein: recombinant; tags: N-terminal GST; dsDNA, one strand shown
# ETV1, sequence (P50549 whole entry): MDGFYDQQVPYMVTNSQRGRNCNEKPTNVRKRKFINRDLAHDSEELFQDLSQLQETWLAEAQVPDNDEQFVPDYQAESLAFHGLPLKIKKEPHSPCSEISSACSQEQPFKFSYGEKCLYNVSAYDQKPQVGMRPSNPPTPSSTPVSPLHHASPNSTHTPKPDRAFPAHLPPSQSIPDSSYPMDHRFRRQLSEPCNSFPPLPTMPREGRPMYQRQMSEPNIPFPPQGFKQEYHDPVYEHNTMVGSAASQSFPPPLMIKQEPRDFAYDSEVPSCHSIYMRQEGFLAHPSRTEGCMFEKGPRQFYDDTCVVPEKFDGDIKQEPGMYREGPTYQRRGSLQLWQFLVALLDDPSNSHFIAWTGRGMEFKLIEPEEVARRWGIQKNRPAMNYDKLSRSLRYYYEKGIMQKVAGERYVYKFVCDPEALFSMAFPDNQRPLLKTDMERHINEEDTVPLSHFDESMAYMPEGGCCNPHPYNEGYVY
# In short: as §1
sequence,measurement,setting,value
TCGACG,binding signal,FLI1,"1.23 fold enrichment (6-mer frequency, TF over GST control)"
same,binding signal,ELK1,"1.14 fold enrichment (6-mer frequency, TF over GST control)"
same,binding signal,GABPA,"1.06 fold enrichment (6-mer frequency, TF over GST control)"
same,binding signal,ERG,"1.04 fold enrichment (6-mer frequency, TF over GST control)"
same,binding signal,ELF1,"1.1 fold enrichment (6-mer frequency, TF over GST control)"
same,binding signal,EHF,"1.21 fold enrichment (6-mer frequency, TF over GST control)"
same,binding signal,SPIB,"1.05 fold enrichment (6-mer frequency, TF over GST control)"
same,binding signal,ELK3,"1.02 fold enrichment (6-mer frequency, TF over GST control)"
same,binding signal,ETV5,"1.17 fold enrichment (6-mer frequency, TF over GST control)"
same,binding signal,HSF1,"1.15 fold enrichment (6-mer frequency, TF over GST control)"
same,binding signal,SPIC,"1.07 fold enrichment (6-mer frequency, TF over GST control)"
same,binding signal,ELF4,"1.08 fold enrichment (6-mer frequency, TF over GST control)"
same,binding signal,ELK4,"1.08 fold enrichment (6-mer frequency, TF over GST control)"
same,binding signal,ETV2,"1.18 fold enrichment (6-mer frequency, TF over GST control)"
same,binding signal,ELF3,"1.06 fold enrichment (6-mer frequency, TF over GST control)"
same,binding signal,ETV1,"1.05 fold enrichment (6-mer frequency, TF over GST control)"
